Cycloheximide cs – counter-screen for Shiga toxin inhibitors: cycloheximide protein synthesis inhibition; cell reporter, cycloheximide protein synthesis inhibition counterscreen; max response, %; 300,000 tested, 12% active; AID 2314; in the data active means max response mostly above about 13%, no sharp cut-off; inactive means mostly below about 14%; further: read at 38.3 µM for the half of the compounds with a filed dose; 0% is about no effect
SARS PLP yeast – inhibitors of SARS-CoV papain-like protease in yeast; S. cerevisiae expressing SARS-CoV PLpro, growth rescue; Potency, µM (top dose mostly 32.9 µM), without a hit: top-dose activity, positive = growth rescue, hits mostly activators; 330,000 tested, 0.19% active; calls by dose curve; further: potency means the concentration at half of the fitted maximal effect; 0% is about no effect; nearly all actives have a fitted effect of over 55% in size
AmpC inh no detg – AmpC beta-lactamase inhibition without detergent. P00811. AmpC nitrocefin hydrolysis, absorbance 480 nm, 0.0001% Triton. Potency, µM (series often up to 57.1 µM), for the others: top-dose activity change, negative = inhibition, usual class: inhibitors. 330,000 tested, 0.52% active. AID 485341;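 further: potency means the concentration at half of the fitted maximal effect; plate controls were no compound for no effect and no enzyme for full effect; nearly all actives have a fitted effect of over 20% in size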
Target sequence (P00811 whole entry, looked up): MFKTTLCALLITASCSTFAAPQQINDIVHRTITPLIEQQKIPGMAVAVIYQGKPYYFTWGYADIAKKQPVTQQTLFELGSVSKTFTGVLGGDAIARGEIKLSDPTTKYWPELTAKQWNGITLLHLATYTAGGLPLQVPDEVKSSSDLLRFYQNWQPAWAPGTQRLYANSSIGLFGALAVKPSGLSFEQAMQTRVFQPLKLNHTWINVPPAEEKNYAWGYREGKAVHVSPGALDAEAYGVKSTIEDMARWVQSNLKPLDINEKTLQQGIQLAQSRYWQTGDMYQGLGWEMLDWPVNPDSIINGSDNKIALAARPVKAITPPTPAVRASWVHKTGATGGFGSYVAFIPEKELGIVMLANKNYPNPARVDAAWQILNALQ
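20 mM phosphate pH 7.0 + 0.01% (detergent screen) or 0.0001% Triton X-100; 5.3 nM AmpC reagent; cpd preinc 15 min RT; nitrocefin (800 uM stock) to start; A480 q20 s × 4 min; Activity was normalised to no-enzyme and no-compound control wells.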
AmpC inh detg – inhibitors of E. coli AmpC beta-lactamase with detergent. P00811. AmpC hydrolysis of nitrocefin, absorbance 480 nm, 0.01% Triton. Potency, µM (top dose mostly 114 µM), for inactives: top-dose activity change, negative = inhibition, hits mostly inhibitors. 370,000 tested, 0.041% active. AID 485294;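 further: potency means the concentration at half of the fitted maximal effect; 0% = no-compound wells and -100% = no-enzyme wells; nearly all actives have a fitted effect of over 25% in size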
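AmpC (5.3 nM in the dispensed reagent) in 20 mM phosphate pH 7.0 with 0.01% (detergent screen) or 0.0001% Triton X-100 was preincubated with compounds for 15 min at room temperature. Nitrocefin was then added from an 800 uM solution, and hydrolysis was followed at 480 nm.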
AMA1-RON2 inh – disrupts binding of P. falciparum AMA1 to RON2 | AlphaScreen AMA1-biotinylated RON2 peptide binding | Potency, µM (top dose mostly 58.2 µM), without a hit: at the top dose activity change, negative = inhibition, hits mostly inhibitors | 360,000 tested, 0.2% active | AID 720542;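 further: potency means the concentration at half of the fitted maximal effect; 0% = vehicle wells and -100% = peptide control; nearly all actives have a fitted effect of over 45% in size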
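AMA1 (3D7) with his tag at 25 nM final met compounds first, then biotinylated RON2 peptide at 25 nM; detection used donor plus acceptor beads, 10 µg/mL apiece, read by AlphaScreen after 30 min at room temperature.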
Shiga inhibitor – blocks Shiga toxin action in Vero cells. Vero cells, Shiga toxin protein synthesis inhibition reporter. inhibition, % at 38.7 µM. 290,000 tested, 9.2% active. AID 2315; in the data active means inhibition mostly above about 28%, no sharp cut-off; inactive means mostly below about 43%; further: 0% is about no effect
Active calls of the source: *; u = inconclusive; x = not tested or not shown; [ ] = dose if it differs, or a comment. Only a selection was taken, and hits are over-represented in it overall. Unless noted, the call rests on the fitted dose curve; in most records, active means well fitted curve in the direction sought with a large enough effect; inconclusive means small, poorly fitted or top-dose-only effect, or another doubt; inactive means no such curve, though single readings can be large; an effect the other way counts as inactive or inconclusive.

SMILES	Cycloheximide cs	SARS PLP yeast	AmpC inh no detg	AmpC inh detg	AMA1-RON2 inh	Shiga inhibitor
NOCc1ccccc1	32*	x	x	x	x	36
CCC1CCCCN1C(=O)COc1ccc(S(=O)(=O)N2CCOCC2)cc1Cl (centres undefined)	x	-3%	90%	6%	-8%	x
Cc1ccc(NC(=O)c2sc3ccccc3c2Cl)nc1	43*	1%	-16%	-1%	-2%	65*
COc1ccc(C)cc1NC(=O)CCc1c(C)nn(-c2ccc(N3CCCCC3)nn2)c1C	18*	-7%	142%	0%	18%	45
CCC(=Nc1ccccc1)C1=C(O)CC(C)(C)CC1=O	-7	-5%	-22%	1%	x	20
Cc1ccc(NC(=O)CCC(=O)Nc2ccc(C)cc2)cc1	6	12%	9%	0%	-5%	-14
COc1cccc(CNC(=O)c2ccc(NC(=O)C3=CSCCO3)cc2)c1	22*	-2%	-34%	1%	0%	116*
COc1ccc(OCC(O)CNCc2ccco2)cc1 (centres undefined)	4	1%	-4%	-1%	2%	11
CCOC(=O)C(C(=O)NCc1ccc(F)cc1)c1ncc(C(F)(F)F)cc1Cl (centres undefined)	17*	3%	7%	-11%	-6%	12
O=C(Cc1ccc(Cl)cc1)Nc1cccc(-c2nnc(-c3ccco3)o2)c1	3	1%	-33%	2%	4%	-3
O=C(CSCc1ccccn1)Nc1ccccc1	22*	4%	-14%	2%	-11%	38*
O=C(O)c1cccc(N/N=C/c2ccc(-c3ccccc3)cc2)c1	67*	0%	-57%	u	6%	191*
CN(C)c1oc(COc2ccc(F)cc2)nc1C#N	6	-27%	-9%	u	1%	-5
CCOc1ncccc1C(=O)Nc1ccccc1C(=O)NCc1ccc2c(c1)OCO2	2	-1%	-29%	-15%	3%	-5
Cc1oc2c(c1C(=O)NCc1ccccc1)CCCC2	7	-3%	-22%	-6%	7%	-2
Cc1ccc(N=C2CSC(=O)N2)cc1	4	1%	-32%	7%	-5%	22
O=C(c1ccco1)N1CCN(C(c2ccc(Cl)cc2)c2nnnn2Cc2ccccc2)CC1 (centres undefined)	13*	18%	74%	-1%	-17%	15
C/C(=N\Nc1nc(C)cc(-c2ccccc2)n1)c1ccccc1	17*	-6%	-11%	u	39%	16
Cc1nc(Cl)c(C(=O)Nc2cccc(F)c2)c(C)c1Cl	-1	-10%	-32%	u	-4%	-4
Cc1ccc(Nc2nc(N)c([N+](=O)[O-])c(NCCO)n2)cc1	13*	0%	-39%	-2%	1%	24
O=c1cc(OCc2ccccc2)cc[nH]1	x	-4%	-8%	u	1.1µM*	x
CCOc1ccc(C(=O)NCCc2csc(-c3cccc(C)c3)n2)cc1	x	x	x	3%	x	x
CCOC(=O)/C=C/C(=O)OCC(=O)Nc1ccc([N+](=O)[O-])cc1	17*	-4%	-17%	-5%	-2%	31
O=C(NCCCc1ccccc1)c1ccc(CS(=O)Cc2ccccc2Cl)o1 (centres undefined)	-1	-1%	67%	3%	-4%	-6
CCOc1ccc(C(=O)/C=C/c2cn(CN3CCN(C)CC3)c3ccccc23)cc1	31*	-6%	-11%	-13%	0%	61*
SMILES	Cycloheximide cs	SARS PLP yeast	AmpC inh no detg	AmpC inh detg	AMA1-RON2 inh	Shiga inhibitor
O=C(Nc1ccc(N2CCN(C(=O)c3cccs3)CC2)cc1)c1ccc([N+](=O)[O-])o1	-9	-20%	1%	4%	x	-23
O=C(/C=C/Nc1ccc(F)c(F)c1)c1cccs1	40*	11%	-26%	-4%	-10%	53*
CC(C)N(CCC(=O)c1ccc2ccccc2c1)Cc1ccccc1	x	x	-22%	u	6%	x
CCN1CCN(CCOc2ccc(Cl)cc2)CC1	0	1%	-1%	-7%	-3%	1
Cc1ccc(C2C(C(=O)c3cccs3)=C(O)C(=O)N2c2cccc(C)n2)cc1 (centres undefined)	17*	-2%	-34%	-1%	-3%	70*
O=C(c1cccs1)N1CCOCC1	-1	-1%	-11%	u	-1%	16
CCCS(=O)(=O)NC(=O)C1(C)CCN(C(=O)c2cc(C(C)(C)C)nn2C)C1 (centres undefined)	x	x	x	x	0%	x
